Test results from the supplement of paper PMC6555819.

System: VDR:RXRa (NR concentration 270 nM, RXRa partner concentration 90 nM)
Assay: PBM binding z-score (relative to random genomic background probes); higher = stronger binding; sequences stand for … in GC…GCGATTGACAGCGTAGAATGAAGG
Description: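 Protein-binding microarray (Agilent 4x180K custom design, double-stranded 60-nt probes: 5' GC cap, 34-nt variable region, 24-nt constant primer region; full probe sequence given). Purified or IVT nuclear receptor:RXRα heterodimers (3:1 NR:RXRα, mostly 270:90 nM) or homodimers were incubated for 1 h in PBS with 2% milk and no ligand, then detected with Alexa488 antibodies. Fluorescence from o1-orientation probes (~5 replicates averaged) was converted to z-scores against 500 random hg19 background probes. Variable regions are seed direct-repeat (DR0–DR5) sites, all their single-nucleotide variants and half-site ablations.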

Point of comparison: CGTGCAAGGTCATAGGAGGTCAGTGAAGACAGAT, PBM binding z-score 6.87. Against it:
- CGTCCAAGGTCAGCAGGTCAGTGACAGCGACGTG — lower, 4.1
- TGAAGGAGGTTAAAGATCAGGGAACGTGGCGTCG — lower, 1.24
- ATATGTGGGTTACATCCGGGTCATTCAGGCTATG — lower, 4.41
- ACTAGCAGGCCAAGTTAGGGTCACTCAAACAAAG — lower, 3.15
- ATCTCTAGGTAAAGATAGTTCAGTGAATGCAAAT — lower, 0.815
- CAAACTAGGTCAAGAGGTCAAAATCCGCTTCCCG — lower, 5.85
- GCATATAGGTAAGACAAGGTGAAAGTCCGATTGT — lower, 0.0453
- GCTGCTAGGTCAGGTTGGTCCGCTAACGGGTACG — lower, 0.681
- ACTCTTAGTTGAGACGAGGGCAACCGATAGGTTG — lower, 0.492
- CATACAGGGTCTGCTAGGCCAGAGTAGGGACGGC — lower, -0.426
- GCAGACAGGTGAAACGCAGGTAATTCAGGGTGGC — lower, -0.324
- ACAGACAGGTGAGTGAAAGTAACTCAGCTGGACG — lower, -0.256
- CGAACGAGGGCGTGAGTTGATAGCAAATGCCGAT — lower, 0.224
- GTACCAAGGTGAATACGTCGTTGATGAGTAGGCG — lower, -0.262
- CCTGCTAGGTCAATGGGCAGCTAAAGCAGCTCGC — lower, 0.356
- GGAACGCGGGCAAAGTTGATAGCATCTGTCGACG — lower, -0.564
- TCATATAGGGAAAGGTGAAAGTCGAACGATATGA — lower, 0.965
- CGTCCAAGGTCAGAGAGGTCAGAGAATGCCGAGT — higher, 7.59
- CCTTACGGGTCAAGGTTCTAGCACGGGTGGTACG — lower, 3.1
- AGAACGAGGGCAATGAGTTGATTGCACGGGTGGC — lower, 5.07
- TCATATAGGTAAAAGGTGAACGTCGGTGTGGTAA — lower, 1.79
- GCTAGTTGGTCAGTAAAAGTTCACACACCGGTCG — lower, 2.55
- GCTTGTAGATCAAGGTTAAGAAAGACTAAGCTAA — lower, 0.156
- TCATATAGGTATTACAGGTGAAAGTCGGCATCTA — lower, 1.34
- AATACAGGGTAATCGTAGGCCAGAGTACGCACAG — lower, 0.0104
- TCTAGTTGGTCAGGGAGGTCACACACGACGGGTA — lower, 5.4
- CCTCTGAGGACAACAGGAGGTCAGAGCTGCCAGA — lower, 2.17
- ACAGACAGGTGCGTGAAGGTAACTCAGCTGGACG — lower, -0.488
- TCGAGTAGGTTACCAATTGGGCATTCAGCTTTCT — lower, -0.197
- CCTACTTGGCCAAAAAGGTCATTGATGCCGATAA — lower, 4.82
- TCTCGGAGGACACGAAAGGTCAGATCTCGACATC — lower, 3.38
- TCGAGTAGGTTAAGGGCATTCAGAATGGCGTCGA — lower, 0.959
- GCTAGCAGGCCATTTGGGTGACTCAATGACGGGC — lower, -0.749
- GCTAGCAGGCCATTTGGGTAACTCAATGACGGGC — lower, -0.713
- CGAACGAGGGCATGTGTTGATAGCAAATGCCGAT — lower, 0.931
- ATCTCTAGGTAAAGATAGTCCAGTGAATGCAAAT — lower, -0.0135
- ATCTTTAGGTAAAAGTTCAGTGAATCCCGAGGAT — lower, 1.43
- AGAATGAGGTTATTAAGATCCGGGAATTGCGGTC — lower, 1.08
- TCTATTAGTTGATTAGGTCAACCGAAACAGCGGA — lower, 1.94
